Source: PubChem
In the library only some 3.1% were active in any assay of this set; here they are far more common.
BioA inh: inhibitors of Mycobacterium tuberculosis BioA enzyme. AID 602481. purified M. tuberculosis BioA enzyme, plate reader. 0.096% of 360,000 active. inhibition, % at 9.99 µM; in the data active = inhibition above about 40%
Mtb FBA inh: inhibitors of M. tuberculosis fructose-bisphosphate aldolase | purified M. tuberculosis FBA, fluorescence read-out | inhibition, % at 1 µM | 2.3% of 360,000 active; in the data active = inhibition above about 27%;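 also: 0% = vehicle and 100% = reference inhibitor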
Target sequence (P9WQA3 whole entry, looked up): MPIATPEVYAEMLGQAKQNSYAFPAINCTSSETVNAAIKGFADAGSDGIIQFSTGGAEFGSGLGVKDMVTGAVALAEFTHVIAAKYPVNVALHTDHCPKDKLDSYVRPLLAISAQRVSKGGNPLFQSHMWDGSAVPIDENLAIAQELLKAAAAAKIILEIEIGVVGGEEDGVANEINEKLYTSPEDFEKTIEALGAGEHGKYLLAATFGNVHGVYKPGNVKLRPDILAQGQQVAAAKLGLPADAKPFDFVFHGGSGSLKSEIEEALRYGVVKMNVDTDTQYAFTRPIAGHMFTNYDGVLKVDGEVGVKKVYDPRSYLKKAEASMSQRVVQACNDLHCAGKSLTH
3CLpro inhibitor: SARS-CoV 3CLpro protease inhibition; P0C6X7; recombinant SARS-CoV 3CLpro, quenched FRET peptide cleavage; inhibition, % at 6 µM; 0.14% of 290,000 active; AID 1706; in the data active = inhibition above about 12%
FadD28 FP inh: M. tuberculosis FadD28 bisubstrate binding inhibition; FadD28 bisubstrate probe binding, fluorescence polarization; 0.22% of 360,000 active; inhibition, % at 12.5 µM; in the data active = inhibition above about 8.5%, passing the limit was not always enough
GDH-TPI inh: counter-screen for M. tuberculosis FBA inhibitors: GDH-TPI coupled enzymes; AID 588335; inhibition, % at 4.8 µM; 1.2% of 360,000 active; GDH-TPI coupled enzyme counterscreen, NADH absorbance; in the data active = inhibition above about 30%;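 also: 0% = DMSO wells and 100% = wells lacking the enzyme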
Active calls of the source: *.

Screening O=C(O)C[C@@H]1CC[C@H](NC(=O)Nc2cc(F)ccc2F)[C@@H](CO)O1 returned BioA inh -3.
Screening O=C1CC(C(=O)Nc2ccc(Br)cc2)S/C(=N\N=C\c2ccco2)N1 (stereo not given) returned Mtb FBA inh 0, 3CLpro inhibitor 2, FadD28 FP inh inconclusive and GDH-TPI inh 52*.
For COc1ccc(CN(C)C[C@@H]2Oc3c(NC(=O)C4CC4)cccc3C(=O)N([C@H](C)CO)C[C@H]2C)cc1 the results were BioA inh -1.
COc1cccc(C(O)c2ncc(-c3ccccc3OC)[nH]2)c1 (stereo not given) was read as BioA inh -1, Mtb FBA inh 0, FadD28 FP inh -1 and GDH-TPI inh 9.
Screening O=C(N[C@H]1CC[C@@H](CCNS(=O)(=O)c2ccc(F)cc2)O[C@H]1CO)C1CCOCC1 returned BioA inh 2.
For CC1CCN(Cc2cc(=O)oc3cc(O)c(Cl)cc23)CC1 the results were BioA inh 1, Mtb FBA inh active, 3CLpro inhibitor -1, FadD28 FP inh 0 and GDH-TPI inh 12.
`COc1ccc2c(c1)CC/C(=C\c1ccc(OC)c(Cn3cccn3)c1)C2=O` gave BioA inh -1, Mtb FBA inh -2, 3CLpro inhibitor 0, FadD28 FP inh -4 and GDH-TPI inh 38*.
For Cc1ccc2nc(-c3ccc(O)c(O)c3)cn2c1 the results were BioA inh 0, Mtb FBA inh 1, 3CLpro inhibitor -5, FadD28 FP inh 0 and GDH-TPI inh 9.
Screening COC(=O)N/N=C/c1cn(Cc2ccc(F)cc2)c2ccccc12 returned Mtb FBA inh -1, 3CLpro inhibitor 3, FadD28 FP inh -1 and GDH-TPI inh 7.
Screening O=c1cc(CSc2nnnn2-c2ccccc2)[nH]c2[nH]n(-c3ccccc3)c(=O)c12 returned BioA inh 1, Mtb FBA inh 1, 3CLpro inhibitor -2, FadD28 FP inh 8.9* and GDH-TPI inh 18.
O=S(=O)(Nc1ccc(-c2nc3cccnc3s2)cc1)c1cc(F)ccc1F was read as Mtb FBA inh active, 3CLpro inhibitor 4, FadD28 FP inh -4 and GDH-TPI inh 30.
`CCOc1ccc(/C=C2\SC(N3CCCCC3)=NC2=O)cc1` gave BioA inh -1, Mtb FBA inh 2, 3CLpro inhibitor 3, FadD28 FP inh -1 and GDH-TPI inh 48*.
CCCc1cn(CC[C@@H]2CC[C@H](NC(=O)C3CCCCC3)[C@@H](CO)O2)nn1 was read as BioA inh -2.
Screening Cc1noc(C)c1NC(=O)Nc1ccc2c(c1)C(=O)N([C@@H](C)CO)C[C@@H](C)[C@@H](CN(C)S(=O)(=O)c1ccc(F)cc1)OCCCC[C@H](C)O2 returned BioA inh 0.
CO[C@H]1CN(C)C(=O)c2ccc(NS(=O)(=O)c3ccccc3Cl)cc2OC[C@@H](C)NC[C@@H]1C was read as BioA inh 0.
For COC(=O)c1ccc(C(=O)OC)c(NC(=S)N2CCCC2)c1 the results were BioA inh 0, Mtb FBA inh 3, 3CLpro inhibitor -5, FadD28 FP inh 0 and GDH-TPI inh 2.
For COc1cc(N=Nc2cccc(S(N)(=O)=O)c2)c2ccccc2c1N the results were BioA inh 1, Mtb FBA inh -14, 3CLpro inhibitor 3, FadD28 FP inh 9.7* and GDH-TPI inh 8.
Screening COc1ccc(Nc2oc(COc3cccc(C)c3)nc2C#N)cc1 returned BioA inh -1, Mtb FBA inh -1, 3CLpro inhibitor 1, FadD28 FP inh 1 and GDH-TPI inh 3.
For COc1cc(C=NCc2ccccc2)ccc1O the results were BioA inh 1, Mtb FBA inh -2, FadD28 FP inh -1 and GDH-TPI inh 42*.
For C[C@@H]1CN([C@@H](C)CO)C(=O)c2cccc(NC(=O)c3ccncc3)c2O[C@@H]1CN(C)Cc1ccc(C(=O)Nc2ccccc2N)cc1 the results were BioA inh -1.
For Cc1c(CCC(C)C)c(=O)n2c([nH]c3ccccc32)c1C#N the results were BioA inh 1, Mtb FBA inh 24, 3CLpro inhibitor 2, FadD28 FP inh -3 and GDH-TPI inh 3.
`O=C1NC(=Nc2ccccc2Cl)S/C1=C\c1cccc([N+](=O)[O-])c1O` gave BioA inh 5, Mtb FBA inh -10, 3CLpro inhibitor 1, FadD28 FP inh 21* and GDH-TPI inh 36*.
Screening Cc1ccc(C(=O)N/C(=C\c2cccnc2)c2nc3ccccc3[nH]2)cc1 returned Mtb FBA inh 2, 3CLpro inhibitor 0, FadD28 FP inh 0 and GDH-TPI inh 29.
For CCN(/N=C/c1ccc(Cl)cc1)c1cc(=O)n(C)c(=O)[nH]1 the results were Mtb FBA inh 0, 3CLpro inhibitor 0, FadD28 FP inh -2 and GDH-TPI inh 51*.
O=C(CSC1=NNC(c2ccccn2)S1)Nc1ccc(C(F)(F)F)cc1 (stereo not given) was read as BioA inh -1, Mtb FBA inh -2, 3CLpro inhibitor -3, FadD28 FP inh 0 and GDH-TPI inh 32*.
`CN(C)CCCN1C(=O)C(=O)/C(=C(/O)c2ccncc2)C1c1cccc(Br)c1` (stereo not given) gave BioA inh -1, Mtb FBA inh -1, 3CLpro inhibitor -3, FadD28 FP inh 2 and GDH-TPI inh 31*.
CCn1nc([N+](=O)[O-])c(C(C#N)c2nc3cc(C(F)(F)F)ccc3s2)c(Cl)c1=O (stereo not given) was read as BioA inh -4, Mtb FBA inh -5, 3CLpro inhibitor 4, FadD28 FP inh 45* and GDH-TPI inh 20.
`CN(C)c1ccc(/C=C2/C(=N\O)C3CCN2CC3)cc1` gave BioA inh -3, Mtb FBA inh 1, 3CLpro inhibitor 3, FadD28 FP inh 0 and GDH-TPI inh 52*.
COc1ccc(/C=C/C(=O)c2ccoc2)cc1 was read as BioA inh -1, Mtb FBA inh 1, 3CLpro inhibitor -8, FadD28 FP inh 1 and GDH-TPI inh 38*.
Screening CC(=O)N1[C@@H]2Cn3c(ccc(-c4ccccc4)c3=O)[C@H]1[C@@H](C(=O)N1CCN(C)CC1)[C@@H]2CO returned BioA inh 0.
`COc1ccc(N=c2cc(-c3ccc(O)cc3)oc3ccccc23)cc1` gave Mtb FBA inh -5, 3CLpro inhibitor -3, FadD28 FP inh 1 and GDH-TPI inh 8.
Screening O=S(=O)(NCC[C@@H]1CC[C@H](NS(=O)(=O)c2ccccc2Cl)[C@H](CO)O1)c1ccc(Cl)cc1 returned BioA inh -1.
`CCOC(=O)c1sc(=S)n(-c2ccccc2)c1N` gave BioA inh -1, Mtb FBA inh -3, 3CLpro inhibitor 4, FadD28 FP inh -3 and GDH-TPI inh 34*.
`CCCNC(=O)c1c(C)cc(=O)oc1C` gave BioA inh -2, Mtb FBA inh 1, 3CLpro inhibitor 3, FadD28 FP inh 0 and GDH-TPI inh 47*.
